Data on 101 compounds can be found in PubChem BioAssay AID2553 (Johns Hopkins Ion Channel Center, 2010).

In all, about 310,000 compounds went through this assay and about 3,300 (1.1%) were called active.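 How the source made its calls: active means B-score under library mean minus 3 SD, initial fluorescence not abnormally high, positive integrated signal ratio; inactive means the rest.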 Many of the other results were omitted from the sample, so actives are more common in it than they were.

The target in this assay is Short transient receptor potential channel 6 (Mus musculus) (UniProt Q61143). Briefly: mouse TRPC6 channel inhibitors, primary screen, cell-based, HEK293, membrane potential dye (AID 2553).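 On B-score: B-score derived from integrated fluorescence ratio over the kinetic read; more negative B-score means stronger inhibition of depolarization.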 The note with it: ACh-evoked depolarization, at 10 µM; active compounds read low.
Sequence of Short transient receptor potential channel 6 (Mus musculus) (Q61143 whole entry, looked up): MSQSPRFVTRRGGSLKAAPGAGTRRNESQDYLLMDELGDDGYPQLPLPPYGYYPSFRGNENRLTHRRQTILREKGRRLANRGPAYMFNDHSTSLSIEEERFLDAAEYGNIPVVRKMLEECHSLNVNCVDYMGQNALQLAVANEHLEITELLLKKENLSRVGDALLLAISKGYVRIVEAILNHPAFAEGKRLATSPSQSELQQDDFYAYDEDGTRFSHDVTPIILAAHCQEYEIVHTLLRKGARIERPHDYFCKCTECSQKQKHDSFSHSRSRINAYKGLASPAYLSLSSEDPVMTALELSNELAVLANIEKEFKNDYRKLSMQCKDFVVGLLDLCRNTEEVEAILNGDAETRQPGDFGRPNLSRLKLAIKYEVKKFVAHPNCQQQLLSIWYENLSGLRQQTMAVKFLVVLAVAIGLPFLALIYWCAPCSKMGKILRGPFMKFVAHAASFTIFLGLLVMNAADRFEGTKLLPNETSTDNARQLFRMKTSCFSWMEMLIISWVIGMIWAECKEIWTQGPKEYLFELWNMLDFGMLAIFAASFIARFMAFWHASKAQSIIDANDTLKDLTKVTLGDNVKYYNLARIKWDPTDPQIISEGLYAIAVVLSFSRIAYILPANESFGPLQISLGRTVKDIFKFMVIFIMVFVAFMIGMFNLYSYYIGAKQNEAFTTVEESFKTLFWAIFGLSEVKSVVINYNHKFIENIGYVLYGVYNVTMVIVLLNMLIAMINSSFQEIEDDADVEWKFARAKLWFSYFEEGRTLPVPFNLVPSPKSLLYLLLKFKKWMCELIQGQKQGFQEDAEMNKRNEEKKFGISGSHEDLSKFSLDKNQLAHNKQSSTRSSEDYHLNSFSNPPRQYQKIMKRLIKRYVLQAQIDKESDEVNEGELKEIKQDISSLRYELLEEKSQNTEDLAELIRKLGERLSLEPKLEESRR
`CC1=NN(c2ccccc2)C(=O)C1C(=O)c1ccc([N+](=O)[O-])cc1` (stereo unspecified): the B-score entry is “inactive”.
In the case of `COc1ccc(OC)c(C(=O)c2ccc(C(=O)N3CCN(Cc4csc(C)n4)CC3)cc2)c1` it was “inactive”; in that of `CSc1nnc(-c2ccc(C(F)(F)F)cn2)o1`, “inactive”.
In the case of `CCCc1cc(=O)oc2c(C)c(OC(C)C(=O)NCC(O)c3ccccc3)ccc12` (stereo unspecified) it was “inactive”; in that of `Cc1ccc2nc(C)c3c(c2c1)N(c1ccccc1)CC3`, -8.61 (active).
In the case of `O=C(Nc1ccccc1-c1nc2ccccc2[nH]c1=O)c1cccs1` it was “inactive”.
For `CCCCc1cc2c(s1)CCCC/C2=N/O`, the B-score result was “inactive”.
Take `N#Cc1cccc(CSc2ncnc(N)n2)c1`: the B-score result is “inactive”.
In the case of `CCC(=O)N1CCCc2ccccc21` it was “inactive”.
In the case of `CCc1ccccc1NC(=O)CSc1nnc([C@@H](NC(=O)OC(C)(C)C)C(C)CC)o1` (stereo partly specified) it was “inactive”.
The same measure for `CCOC(=O)N1CCC(NC(=O)CN2C(=O)COc3ccc(C(C)(C)C)cc32)CC1`: -7.85 (active).
In the case of `O=C(COc1ccccc1)Nc1ccc(N2CCN(C(=O)c3cccs3)CC2)cc1`, the B-score result was “inactive”.
In the case of `CCCCCCCCCCOC(=O)C[N+](C)(C)CC1CCCCC1O` (stereo unspecified) it was -9.01 (active); in that of `CN(C(=O)COc1nnc(-c2cccs2)c(-c2cccs2)n1)c1ccccc1`, “inactive”.
In the case of `CCCCn1c(=O)c(C(C)=O)c(O)c2ccccc21` it was “inactive”; in that of `COc1ccc(NC(=O)CN2C(=O)C(c3ccccc3)=NC23CCCCCC3)cc1OC`, “inactive”.
In the case of `CCN(Cc1ccncc1)C(=O)c1cccc(S(=O)(=O)N2CCOCC2)c1` it was “inactive”; in that of `Cc1ccc(S(=O)(=O)C2(S(=O)(=O)c3ccc(C)cc3)CCCC2)cc1`, “inactive”.
Take `Cc1ccn(CC(=O)N2N=C(C(F)F)CC2(O)C(F)F)n1` (stereo unspecified): the B-score entry was “inactive”.
The same measure for `COc1ccccc1/C=C/CN1CCC(CO)(Cc2ccccc2)CC1`: “inactive”; for `Cc1ccc(-c2cc(C(=O)NC3CCN(Cc4ccccc4)CC3)c3ccccc3n2)cc1`: “inactive”; for `CCC(C)(C)NC(=O)C(c1ccc(OC)cc1)N(C(=O)CCC(=O)Nc1cc(C)on1)c1ccc(OC)cc1OC` (stereo unspecified): “inactive”.
In the case of `C/C(=N\Nc1nc2ccccc2[nH]1)c1cccs1` it was -13.6 (active).
In the case of `CCc1ccc(NC(=O)Cn2ncn3c(cc4ccccc43)c2=O)cc1` it was “inactive”; in that of `O=C(CCN1CCCCC1)N=Nc1c(O)[nH]c2ccccc12`, “inactive”; in that of `Cc1cc(N2CCN(S(=O)(=O)c3ccc(C)c(C)c3)CC2)c2ccccc2n1`, -5.95 (active).
Take `O=C(NCCN1CCOCC1)c1ccc2c(c1)N(Cc1ccc(Cl)cc1)CCS2`: the B-score result is “inactive”.
Consider `O=C(N/N=C\C1CC=CCC1)c1ccc(Br)o1` (stereo unspecified), for which the B-score entry was “inactive”.
For the compound `O=C(NCc1ccc2c(c1)OCO2)c1c(O)nc2sccn2c1=O`, the B-score result is “inactive”.
In the case of `CCOC(=O)c1cc(NC(=O)c2ccc(Cl)cc2)c(=O)oc1-c1ccccc1` it was “inactive”; in that of `CCOc1ccccc1NC(=S)N1CCN(c2cccc(C)c2C)CC1`, “inactive”.
The same measure for `CCc1ccc(/C=N/NC(=O)c2ccc(OC3CCCC3)cc2)s1`: “inactive”; for `CCCCOc1ccc(CSC(=N)N)cc1[N+](=O)[O-]`: -6.92 (active); for `COc1ccc(NC(=O)CSc2nc(SC)ns2)c(OC)c1`: “inactive”.
The same measure for `CCN(CCCNC(=O)c1ccc2c(c1)NC(=O)CN2C)c1cccc(C)c1`: “inactive”.
On to `CCn1cc(C(=O)OCC(=O)Nc2cccc(C)c2)c(=O)c2ccc(C)nc21`, for which the B-score result is “inactive”.
Consider `CN(C)c1ccc(C2N(C)C(=O)c3ccccc3N2C)cc1` (stereo unspecified), for which the B-score is -7.38 (active).
The same measure for `COCc1ccc(C(=O)N2CCc3c([nH]c4ccccc34)C2c2ccccn2)s1` (stereo unspecified): “inactive”; for `CC(C)c1cc(C(=O)N/N=C/c2ccoc2)c(O)c(C(C)C)c1`: “inactive”; for `Cc1ccccc1NC(=O)CNc1ccccc1N1CCCCC1`: -6.42 (active).
In the case of `CC1(C)COC(c2cccn2Cc2ccccc2Cl)=N1`, the B-score result was “inactive”.
Take `O=C(CN1CCN(Cc2ccccc2)CC1)NC(c1ccccc1)c1ccccc1`: the B-score entry is “inactive”.
In the case of `C=C(C)c1cccc(C(C)(C)NC(=O)NCCN(CC)CC)c1`, the B-score is -8.39 (active).
The same measure for `C=C(C)c1cccc(C(C)(C)NC(=O)N2CCN(c3ncccn3)CC2)c1`: “inactive”.
In the case of `N#C/C(C(=S)Nc1ccccc1)=C1/NN=C(N2CCOCC2)N1c1ccccc1` it was “inactive”.
In the case of `CC1CCC(NS(=O)(=O)c2ccc3c(c2)CC(=O)N3)CC1` (stereo unspecified) it was “inactive”; in that of `CCOC(=O)c1sc2nc(CSCC(=O)OCc3ccc(C(=O)OC)o3)[nH]c(=O)c2c1C`, -12.7 (active).
Take `CCOC(=O)c1[nH]ncc1CN1CCCC(C(=O)c2ccc(OC)cc2C)C1` (stereo unspecified): the B-score result is “inactive”.
In the case of `COc1ccc(CNC(=O)C(=O)NCC2OCCN2C(=O)c2ccc(OC)cc2)cc1` (stereo unspecified) it was “inactive”; in that of `CCCCN(C)CCCNC(=O)c1cc(-c2cccs2)nc2ccccc12`, -6.6 (active).
The same measure for `Cc1ccc(NC(=S)N(CCCN2CCC(C)CC2)Cc2ccco2)cc1`: “inactive”; for `CC(C)CCNC(=O)C(C)N(C(=O)Cn1nnc(-c2ccc(F)cc2)n1)C1CCCC1` (stereo unspecified): “inactive”.
In the case of `CCCCNC(=O)C1CCC(CNS(=O)(=O)c2ccc(NC(C)=O)cc2)CC1` (stereo unspecified) it was “inactive”; in that of `COc1ccc(C(=O)N2CCc3cc(OC)c(OC)cc3C2c2cccc([N+](=O)[O-])c2)cc1` (stereo unspecified), “inactive”; in that of `Cc1cc(Nc2ccc(Cl)cc2)nc(N2CCOCC2)n1`, “inactive”.
For `O=C(CCN1CCCO1)N1CCCC(N2CCN(c3cccc(C(F)(F)F)c3)CC2)C1` (stereo unspecified), the B-score result was “inactive”.
In the case of `COc1cccc(NC(=O)C/C(C)=N/NC(=O)C2CCCCC2)c1` it was “inactive”.
In the case of `N=c1c2c3c(sc2ncn1N)CCCC3` it was “inactive”; in that of `CCc1ccccc1NC(=O)CSc1nnc([C@@H](NC(=O)OC(C)(C)C)C(C)C)o1`, “inactive”; in that of `CC(NC(=S)Nc1ccc(OC(F)F)cc1)c1ccc(F)cc1` (stereo unspecified), -5.09 (active).
The same measure for `COc1ccc(CN2C3CCCC2CC(NC(=O)c2cccc(F)c2)C3)cc1` (stereo unspecified): “inactive”; for `O=C1c2ccccc2C(=O)c2c1cccc2N1CCN(C/C=C/c2ccccc2)CC1`: “inactive”; for `Cc1ccc(NC(=O)[C@H](Cc2ccccc2)NC(=O)C2CCNCC2)cc1`: “inactive”.
Consider `O=C1CC(c2ccccc2)=NN1c1ccc([N+](=O)[O-])cc1`, for which the B-score was -8.01 (active).
The same measure for `CC(C)C(c1nnnn1C1CCCCC1)N1CCN(C(=O)c2ccco2)CC1` (stereo unspecified): “inactive”; for `CC1CC(C)CN(CC(=O)N2c3ccccc3CCc3ccccc32)C1` (stereo unspecified): “inactive”; for `O=C(O)c1ccccc1C(=O)Nc1ccccc1[N+](=O)[O-]`: “inactive”.
The same measure for `COc1ccc(Cn2c(-c3ccc(Cl)cc3)c[n+]3ccccc23)cc1`: -7.95 (active).
The same measure for `CC1(C)O[C@H]2CC(=O)OCC23[C@H]2CC[C@@]4(C)[C@H](c5ccoc5)OC(=O)[C@H]5O[C@]54[C@]2(C)C(=O)C[C@@H]13` (stereo partly specified): “inactive”.
`COc1ccccc1C(=O)Nc1ccc(Nc2ccccc2)cc1`: the B-score result is “inactive”.
With `C=CCSC(CC)(CC)C(N)=O`, the B-score entry is “inactive”.
The same measure for `c1ccc2c(c1)OCCOCCOCCO2`: “inactive”; for `Cc1cccn2c(=O)c3cc(C#N)c(=NC(=O)c4cccnc4)n(CC4CCCO4)c3nc12` (stereo unspecified): “inactive”; for `COc1ccc(C(=O)C2CCCN(Cc3cccn3-c3ccccn3)C2)c(C)c1` (stereo unspecified): -12.5 (active).
In the case of `CC(=O)Nc1ccc(S(=O)(=O)NC2(C(F)(F)F)C(=O)NC(C)=C2C#N)cc1` (stereo unspecified) it was “inactive”.
In the case of `CCOc1ccc(N2CC(C(=O)NCc3ccccn3)CC2=O)cc1` (stereo unspecified) it was “inactive”; in that of `COc1ccc(/C=C/CN2CCCC(C(=O)c3cc(F)ccc3F)C2)cc1` (stereo unspecified), “inactive”.
As to `Cc1ccc(S(=O)(=O)N(Cc2ccccc2)c2ccccn2)cc1[N+](=O)[O-]`, the B-score result was “inactive”.
Regarding `C/C(=N\Nc1ncc(Cl)cc1Cl)c1cccs1`, the B-score result is “inactive”.
Take `COc1ccc(/C=C/C(=O)OCC(=O)NCc2cccs2)cc1OC`: the B-score entry was “inactive”.
In the case of `CCOC(=O)c1sc2nc(CSc3ccccc3)[nH]c(=O)c2c1C` it was “inactive”; in that of `CCN(CC)CCn1cnc2c1c(=O)[nH]c(=O)n2Cc1ccccc1`, “inactive”.
In the case of `O=C(CNCCC1=CCCCC1)Nc1ccccc1N1CCCCCC1` it was “inactive”.
In the case of `O=C(NC(Nc1nc2ccc([N+](=O)[O-])cc2s1)(C(F)(F)F)C(F)(F)F)c1ccccc1` it was -10.2 (active).
For `S=C(NCc1ccc(Cl)cc1)NC12CC3CC(CC(C3)C1)C2`, the B-score is -5.21 (active).
In the case of `CCCC(=O)C1CCN(Cc2ccccc2)CC1` it was “inactive”.
As to `CC(C)C(=O)N1CC(=O)Nc2ccc(F)cc2C1c1ccc(F)cc1` (stereo unspecified), the B-score result was “inactive”.
In the case of `CN(CC(=O)Nc1ccccc1[N+](=O)[O-])Cc1ccc(Br)cc1` it was -5.44 (active).
As to `Cc1nc(-c2ccccc2)sc1C1(C)CC(c2cccnc2)=NO1` (stereo unspecified), the B-score entry was “inactive”.
Regarding `COc1cc(CNC2CCCCC2)c(Br)cc1OC1CCCC1`, the B-score result is “inactive”.
Consider `CC(C)C(c1nnnn1CCc1ccccc1)N1CCN(C(=O)c2ccco2)CC1` (stereo unspecified), for which the B-score is -6.03 (active).
The same measure for `O=C(O)C(c1ccccc1)C1(O)CCCCC1` (stereo unspecified): “inactive”.
In the case of `COc1ccccc1CN1CCN(C(c2ccccc2)c2ccccc2)CC1` it was “inactive”.
Turning to `CCCCC(=O)Nc1ccc(C(=O)NCCCn2ccnc2)cc1`, the B-score result is “inactive”.
In the case of `COc1ccc(C(=O)C2CCCN(C(=O)c3cc(C)on3)C2)cc1F` (stereo unspecified) it was “inactive”; in that of `CSCCC(NC(=O)c1ccc(=O)n(C)n1)c1nc2ccccc2[nH]1` (stereo unspecified), -4.99 (active).
In the case of `O=C(O)C1CCCCC1C(=O)N1CCN(S(=O)(=O)c2ccc(F)cc2)CC1` (stereo unspecified) it was “inactive”.
The same measure for `O=C(Nc1cccc(Cl)c1N1CCOCC1)c1cccnc1`: “inactive”; for `O=C(O)CSCc1ccc(C(=O)O)o1`: “inactive”.
For `Cc1cc2c(cc1S(=O)(=O)CCC(=O)NCc1ccccc1)OCC(=O)N2`, the B-score result is “inactive”.
The same measure for `COc1cccc(CC(=O)N2CCCC(CCC(=O)N3CCN(c4ccccn4)CC3)C2)c1` (stereo unspecified): “inactive”.
